Screening data deposited in PubChem by SRMLSC.
Autofluor 339: intrinsic fluorescence of library compounds, ex339/em460 – biochemical, MLSMR library, data from DPM-DC assay, artefact control, profiling panel | compound autofluorescence, ex339/em460 nm, NADH buffer; active compounds read high; 1 = no-compound wells, NADH background | fluorescence fold increase at 10 µM | 65,000 compounds, 5.5% hits;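 active = at 10 µM, mean starting fluorescence two-fold or more over control wells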;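 note: signal is the first read of a kinetic run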
Abs 340nm: compound light absorbance at 340 nm, profiling panel, artefact control, biochemical, MLSMR library, data from PS, PMK, MK assays | compound absorbance at 340 nm, fold over control | fold change at 10 µM | 65,000 tested, under 10 active | AID 708, 2007;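 active = at 10 µM dose, initial 340 nm absorbance at least 2 fold that of control wells; inactive = change under 2 fold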;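 note: initial absorbance extrapolated from kinetic A340 decline of NADH oxidation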
Spn MK inh: S. pneumoniae MK inhibitors, primary screen, biochemical, PK/LDH-coupled NADH absorbance; purified MK, PK/LDH-coupled NADH absorbance 340 nm; inhibition, % at 10 µM; 65,000 compounds, 0.48% hits;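 active = ranked among the strongest by inhibition in the single 10 µM screen, a fixed top-ranked set picked for dose follow-up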
PMK inhibit: S. pneumoniae PMK inhibitors, primary screen, biochemical, mevalonate pathway, pilot trial included; purified PMK, PK/LDH-coupled NADH absorbance 340 nm; inhibition, % at 10 µM; 65,000 compounds, 0.49% hits; AID 539, 2006;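 active = top-ranked compounds by inhibition in the single 10 µM screen, taking a fixed number of the strongest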;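 note: 0% = full reaction with DMSO carrier and 100% = background rate without enzyme reaction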
DPM-DC inhibit: S. pneumoniae DPM-DC inhibitors, primary screen, biochemical, PK/LDH-coupled NADH fluorescence; purified DPM-DC; calls only at 10 µM; 65,000 compounds, 0.49% hits;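 active = the 320 compounds with the highest percent inhibition in the single-dose primary screen, excluding strongly autofluorescent ones, cut at about 32% in these data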;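 note: kinetic rate of NADH fluorescence loss reporting ADP formed by the decarboxylase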
NADH enzymes: inhibitors of PK/LDH coupling enzymes, profiling panel, artefact control, biochemical, MLSMR library. AID 774, 2007. coupled PK/LDH NADH assays, four targets. IC50, µM (series often up to 10 µM), without a hit: top-dose inhibition. 65,000 compounds, 0.02% hits;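 active = single-dose screening hits from any of four coupled enzyme assays that gave an IC50 when retested across doses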;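 note: the DPM-DC format reads NADH fluorescence rather than 340 nm absorbance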
* = called active by the depositor; i = inactive; · = not tested or not shown; + = active, no number. This is a sample that favours compounds with a hit; in the whole collection about 6.8% have one here.

SMILES | Autofluor 339 | Abs 340nm | Spn MK inh | PMK inhibit | DPM-DC inhibit | NADH enzymes
N#CC(c1nc2ccccc2nc1N1CCCC1)S(=O)(=O)c1cccs1 (centres undefined) | 2.68* | 1.05 | 9.0 | 9.0 | i | 11.0%
CCOC(=O)CNC(=O)c1sc2nc(C)cc(C)c2c1N | 3.87* | 1.08 | 10.0 | 16.0 | · | 13.0%
COc1ccc(C)cc1NC(=O)CCC(=O)Nc1ccc2nc(N3CCN(C)CC3)cc(C)c2c1 | 2.48* | 1.01 | 8.0 | 8.0 | i | 15.0%
Cc1cc(NCCCN2CCOCC2)n2nc(C)c(-c3ccc(F)cc3)c2n1 | 1.58 | 1.09 | 0.0 | 25.0* | i | 8.0%
CC(C)(C)n1nnnc1C(c1cc2cc3c(cc2[nH]c1=O)OCO3)N1CCN(c2ccccc2)CC1 (centres undefined) | 3.04* | 1.06 | 2.0 | 6.0 | + | 13.0%
c1ccc2sc(SCc3ccc(-c4nnco4)cc3)nc2c1 | 1 | 1.01 | 5.0 | 30.0* | i | 14.0%
CCCCCCNC(=O)C(C#N)c1nc2ccccc2nc1N1CCOCC1 (centres undefined) | 1.62 | 1.03 | 8.0 | 13.0 | i | 8.0%
COc1ccc(-c2nc3c(n2O)CCCC3=O)cc1OC | 3.54* | 1.12 | 6.0 | 13.0 | · | 10.0%
Cc1ccc(C2CC(c3cccs3)n3nc(N)nc3N2)cc1 (centres undefined) | 2.26* | 1.03 | 0.0 | 9.0 | · | 5.0%
CCOC(=O)CSCc1nc(-c2ccc(Cl)cc2)oc1C | 1.07 | 1.03 | 3.0 | 0.0 | i | 1.0%
CCc1ccc(OCC(=O)Nc2ccc(-c3nc4ccccc4o3)c(O)c2)cc1 | 2.2* | 1.11 | 11.0 | 7.0 | · | 9.0%
CCc1cc2c(CN3CCN(CCO)CC3)cc(=O)oc2cc1O | 2.91* | 1.01 | 6.0 | 9.0 | · | 6.0%
c1csc(-c2csc3nc(CN4CCOCC4)nc(NCc4ccc5c(c4)OCO5)c23)c1 | 0.96 | 1.01 | 2.0 | 14.0 | i | 6.0%
CCCCNC(=O)c1c(N)n(/N=C/c2cccnc2)c2nc3ccccc3nc12 | 1.25 | 1.05 | 11.0 | 2.0 | i | 6.0%
COC(=O)CSc1nc(C2CC2)cc(C(F)(F)F)c1C#N | 1.14 | 0.99 | 0.0 | 16.0 | i | 7.0%
CCOC(=O)c1c(NC(=O)Cc2cccs2)sc2c1CCCC2 | 1.14 | 1.02 | 0.0 | 16.0 | i | 5.0%
c1ccc2c(c1)ncc1cccn12 | 2.11* | 1.09 | 1.0 | 8.0 | · | 5.0%
Cc1nnc2sc(-c3ccc(NC(=O)c4ccc(-c5ccc(Br)cc5)o4)cc3)nn12 | 3.68* | 1.07 | 0.0 | 0.0 | · | 0.0%
O=C(Nc1nc2c(s1)CCCC2=O)c1cnccn1 | 1.01 | 1.18 | 9.0 | 6.0 | i | 7.0%
COc1cc(S(=O)(=O)N2CCN(C)CC2)ccc1Cl | 1.05 | 0.98 | 9.0 | 6.0 | i | 5.0%
Cc1cccc2cc(C#N)c(NCCNC(=O)NC3CCCCC3)nc12 | 2.07* | 1.01 | 6.0 | 12.0 | i | 6.0%
O=c1c2cc3c(cc2[nH]c(=S)n1CCN1CCOCC1)OCO3 | 1.05 | 1.09 | 3.0 | 12.0 | i | 5.0%
Cc1ccc2cc3c(NC(=O)c4ccco4)nn(C)c3nc2c1 | 2.9* | 1.07 | 9.0 | 6.0 | + | 17.0%
CC1CCCCN1C(=O)CSc1nnc(-c2ccc(Cl)s2)o1 (centres undefined) | 1.29 | 1.01 | 0.0 | 8.0 | i | 3.0%
c1ccc(N2CCN(c3nc(NCc4ccco4)c4ccccc4n3)CC2)cc1 | 1.63 | 1.04 | 3.0 | 0.0 | i | 1.0%
c1ccc(Nc2cc(Nc3ccccc3)[nH]n2)cc1 | 0.98 | 1.01 | 5.0 | 12.0 | i | 6.0%
Cc1ccc(Cn2c(=S)[nH]c3ccc(N4CCOCC4)cc3c2=O)o1 | 2.75* | 1.04 | 7.0 | 14.0 | i | 13.0%
